Experimental data reported in ChEMBL document CHEMBL4513216, “Probing the Open Global Health Chemical Diversity Library for Multistage-Active Starting Points for Next-Generation Antimalarials” (ACS Infect Dis, 2020).
Among all 68,000 compounds or so, about 2,700 (4%) showed an effect of 50% or more. The full list was thinned out, with strong results kept by preference.

system: Plasmodium berghei; assay: Screen against P. berghei liver stage (PbLuc), transformed with Luciferase, at 2uM; format: functional, HepG2; settings: tested at 2 uM

In order of falling INHIBITION:
1. c1cc(-c2nnn3c2COC(CNCC2CCOCC2)C3)ccn1 (stereo unspecified)  86.79%
2. CCS(=O)(=O)N1CCc2ccc(NC(=O)Nc3cccc(C)c3)cc21  80.54%
3. CCS(=O)(=O)N1CCc2ccc(NC(=O)Nc3cccc(F)c3)cc21  78.93%
4. CC1N(C)C(=O)COC12CCN(C(=O)CCc1ccccc1)CC2 (stereo unspecified)  65.38%
5. NS(=O)(=O)N1CCc2ccc(NC(=O)Cc3ccccc3F)cc21  60.14%
6. O=C(NCCN1CCOCC1)c1ccc(-c2ccc(F)cc2)nc1O  58.75%
7. O=C(NCCCN1CCOCC1)c1ccn(COc2ccc(F)cc2)n1  58.42%
8. CCOCCC(=O)Nc1cccc(Cl)c1C(N)=O  56.89%
9. Nc1cc(CCC2CN(Cc3ccc4cc[nH]c4c3)CCO2)ccn1 (stereo unspecified)  52.69%
10. COC(=O)C(C)NC(=O)CSCc1nc(O)c2cc(C(C)C)sc2n1 (stereo unspecified)  52.08%
11. Cc1nc[nH]c1CN(Cc1ccccc1)C1CC(C)(C)NC(C)(C)C1  50.68%
12. CC(C)NC(=O)c1nnn(-c2cccc(C(F)(F)F)c2)c1N  50.54%
13. CCS(=O)(=O)N1CCc2ccc(NC(=O)Nc3cccc(SC)c3)cc21  47.4%
14. O=C(NCc1ccco1)[C@H]1C[C@@H]2CCN(c3cccc(F)c3)C[C@H]2O1  45.28%
15. CC(C)c1ccc(S(=O)(=O)N2CCCC3(CCCN3S(C)(=O)=O)C2)cc1 (stereo unspecified)  42.62%
16. O=C(NCCN1CCOCC1)c1ccc(-c2ccccc2)[nH]c1=O  40.47%
17. Cc1nc[nH]c1CN(Cc1ccccc1F)C1CC(C)(C)NC(C)(C)C1  39.26%
18. CCS(=O)(=O)N1CCc2ccc(NC(=O)Nc3ccc(F)cc3F)cc21  36.98%
19. CCCN1CCC(N2CCN(c3cccc(C)n3)CC2)CC1  36.24%
20. CCc1nnc(C(C)N2CCN(CCC(=O)NC3CC3)CC2)o1 (stereo unspecified)  35.61%
21. Nc1cc(CCC2CN(Cc3ccc4c(c3)OCCO4)CCO2)ccn1 (stereo unspecified)  23.87%
22. CCS(=O)(=O)N1CCc2ccc(NC(=O)Nc3ccccc3)cc21  20.38%
23. Cc1nc2c(c(=O)[nH]1)CN(C(=O)CCC1CCCN(C)C1)C2 (stereo unspecified)  19.48%
24. CC(C)CCc1nc(CNCC2CCCN2c2cccnn2)cs1 (stereo unspecified)  15.47%
25. c1ccc(-c2nnn3c2COC(CNCC2CC2)C3)cc1 (stereo unspecified)  14.48%
26. O=C(NCCCN1CCOCC1)c1ccn(COc2ccc(Br)cc2)n1  12.84%
27. CCc1n[nH]c(C2CN(Cc3csc(COC)n3)CCO2)n1 (stereo unspecified)  12.58%
28. c1ccc(-c2nnn3c2COC(CNCC2CCOCC2)C3)cc1 (stereo unspecified)  12.36%
29. Cc1cn2c(n1)C(CNCC1=Cc3cc(Cl)ccc3OC1)CCC2 (stereo unspecified)  9.21%
30. NS(=O)(=O)N1CCc2ccc(NC(=O)CC(F)(F)F)cc21  6.91%
31. CC(C)(C)C(CCO)NC(=O)Nc1ccncc1 (stereo unspecified)  6.84%
32. COC(=O)CNC(=O)CSCc1nc(O)c2cc(C(C)C)sc2n1  5.36%
33. CC(c1nc(C(C)(C)C)no1)N1CCC(N2CCCC2)CC1 (stereo unspecified)  4.52%
34. CN(CC(=O)N1CCOC(CCc2ccccc2)C1)Cc1ccccn1 (stereo unspecified)  3.94%
35. CC1N(C)C(=O)COC12CCN(C(=O)Cc1ccsc1)CC2 (stereo unspecified)  2.18%
36. NS(=O)(=O)N1CCc2ccc(NC(=O)Cc3ccc(F)cc3)cc21  1.22%
37. CCOCCC(=O)Nc1cccc(Cl)c1COC  1.06%
38. CC(C)NC(=O)[C@@H]1C[C@@H]2CCN(Cc3ccoc3)C[C@H]2O1  0%
39. CCS(=O)(=O)N1CCc2ccc(NC(=O)Nc3ccccc3C)cc21  -7.56%
40. COCCc1noc(CN2C(=O)OC[C@@H]2C(C)C)n1  -7.66%
41. Cc1c(C(=O)NC(C)C)nnn1-c1cccc(C(F)(F)F)c1  -8.75%
42. CN(C)C(=O)c1n[nH]c2c1CN(Cc1nccs1)CC2  -8.84%
43. c1cncc(CNCCc2cccs2)c1  -10.44%
44. O=C(NCCN1CCOCC1)c1ccn(COc2ccc(F)cc2)n1  -10.62%
45. CCN1C[C@H]2CCN(C(=O)NC)CC[C@H]2S1(=O)=O  -11.73%
46. CCCS(=O)(=O)N1CCC2(CC1)CC(N1CCCC1)c1ccccc12 (stereo unspecified)  -21.74%
47. O=C(c1cccc(F)c1)N1CCC2(CC1)CC(N1CCOCC1)C2  -21.77%
48. CCOCCC(=O)Nc1ccnn1-c1ccc(Cl)cc1  -24.07%
49. Cc1nc[nH]c1CN(Cc1ccc(F)cc1)C1CC(C)(C)NC(C)(C)C1  -24.35%
50. Cc1cccc(C(=O)NCc2ccc(N3CCCCCC3)nc2)n1  -26.87%
51. CC1N(C)C(=O)COC12CCN(Cc1ccsc1)CC2 (stereo unspecified)  -30.38%
52. COCCNC(=O)CSCc1nc(O)c2cc(C(C)C)sc2n1  -43.28%
53. COCC1CN(Cc2ccc(OC)cc2)Cc2nn(C)cc21 (stereo unspecified)  -62.13%
54. CC(C)NC(=O)c1nnn(-c2cccc(C(F)(F)F)c2)c1C1CC1  -66.52%
55. Cc1ccc(C(=O)NCCN2CCOCC2)c(=O)[nH]1  -84.65%
56. COc1ccc(CN2CCOC(CCc3ccnc(N)c3)C2)cc1 (stereo unspecified)  -152.49%
